Measured values reported in the supplement of paper PMC12350171.
Counter-ions that a name gives are not always drawn.

Columns and labels:
Conditions in all cases: 20 µM
[1] = test system: Salmonella enterica typhimurium; test: growth AUC normalised to DMSO control (fraction of control); higher = less growth inhibition, active = hit call of the paper
How it was run: (§1)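 For the AUC endpoint, growth curves were integrated by the trapezoidal rule up to the exponential-to-stationary transition and normalised to DMSO controls on the same plate. The curves came from OD578 readings taken hourly for 24 h, in three biological replicates. Pathogens had been passaged anaerobically twice and inoculated at an OD578 of 0.01 into pre-reduced mGAM plates carrying 20 μM compound and 1% DMSO, sealed with breathable membranes. Medium for Haemophilus parainfluenzae also contained hemin and NAD.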

Shigella flexneri = test: as above
How it was run: as §1

Vibrio cholerae = test: as above
How it was run: as §1

[2] = test system: Yersinia pseudotuberculosis; test: as above
How it was run: as §1

P. vulgatus RND KO = test: growth AUC normalised to DMSO control (median) (fraction of control); higher = less growth inhibition, active = hit call of the paper
How it was run: (§2)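 Each strain went through two overnight passages under anaerobic conditions before growth in mGAM in 96-well plates, starting at OD578 0.01, with each compound from the approved-drug library at 20 μM and 1% DMSO. Inside an anaerobic incubator, OD578 was recorded every hour for 24 h. Growth curves were cut off at entry into stationary phase, and the area under the curve was calculated by the trapezoidal rule and normalised to vehicle wells on the same plate. Reported values are medians of three biological replicates.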

P. vulgatus WT = test: as above
How it was run: as §2

[3] = test system: S. enterica typhimurium WT; test: as above
How it was run: as §2

[4] = test system: S. enterica typhimurium tolC KO; test: as above
How it was run: as §2

Measured: growth AUC normalised to DMSO control
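Wherever growth AUC normalised to DMSO control (median) is given: active when median AUC fell below 0.1.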

COc1cc2ncnc(Nc3ccc(F)c(Cl)c3)c2cc1OCCCN1CCOCC1 [Gefitinib]
inactive: [1] 1.01 | Shigella flexneri 1.02 | Vibrio cholerae 1 | [2] 0.983 | P. vulgatus RND KO 1.07 | P. vulgatus WT 1.07 | [3] 1.01 | [4] 0.928

Clc1ccc(Nc2nnc(Cc3ccncc3)c3ccccc23)cc1 [Vatalanib]
inactive: [1] 1.01 | Shigella flexneri 1.05 | Vibrio cholerae 1.01 | [2] 1.02 | P. vulgatus RND KO 0.98 | P. vulgatus WT 0.992 | [3] 1.01 | [4] 0.966

CC(=O)c1ccc(S(=O)(=O)NC(=O)NC2CCCCC2)cc1 [Acetohexamide]
inactive: [1] 1 | Shigella flexneri 0.998 | Vibrio cholerae 0.984 | [2] 0.989 | P. vulgatus RND KO 0.949 | P. vulgatus WT 1 | [3] 0.996 | [4] 0.994

CNCC[C@@H](Oc1ccccc1C)c1ccccc1 [Tomoxetine hydrochloride]
inactive: [1] 1.01 | Shigella flexneri 1.02 | Vibrio cholerae 1.01 | [2] 1 | P. vulgatus RND KO 0.954 | P. vulgatus WT 0.969 | [3] 0.996 | [4] 0.974

C#C[C@]1(O)CC[C@H]2[C@@H]3CCc4cc(O)ccc4[C@H]3CC[C@@]21C [Ethinylestradiol]
inactive: [1] 0.985 | Shigella flexneri 1.02 | Vibrio cholerae 0.996 | [2] 1.03 | P. vulgatus RND KO 0.913 | P. vulgatus WT 0.913 | [3] 0.998 | [4] 0.985

CNCCCN1c2ccccc2CCc2ccccc21 [Desipramine hydrochloride]
inactive: [1] 0.974 | Shigella flexneri 0.946 | Vibrio cholerae 0.957 | [2] 0.986 | P. vulgatus RND KO 0.947 | P. vulgatus WT 0.976 | [3] 0.964 | [4] 0.925

CCN(CC)CCNC(=O)c1ccc(N)cc1 [Procainamide hydrochloride]
inactive: [1] 0.994 | Shigella flexneri 0.99 | Vibrio cholerae 0.999 | [2] 1 | P. vulgatus RND KO 1.02 | P. vulgatus WT 1.03 | [3] 1 | [4] 1

CCCCc1cc2ccccc2c(OCCN(C)C)n1 [Dimethisoquin hydrochloride]
inactive: [1] 1 | Shigella flexneri 1.03 | [2] 1.02 | P. vulgatus RND KO 1 | P. vulgatus WT 1.02 | [3] 0.997 | [4] 0.918
active: Vibrio cholerae 0.866

O=C(O)Cc1ccccc1Nc1c(Cl)cccc1Cl [Diclofenac sodium]
inactive: [1] 0.975 | Shigella flexneri 0.957 | Vibrio cholerae 0.973 | [2] 0.982 | P. vulgatus RND KO 0.95 | P. vulgatus WT 0.964 | [3] 1 | [4] 0.997

COc1ccc2cc([C@@H](C)C(=O)O)ccc2c1 [(R) Naproxen sodium salt]
inactive: [1] 1.02 | Shigella flexneri 1.08 | Vibrio cholerae 1.06 | [2] 1.03 | P. vulgatus RND KO 1.06 | P. vulgatus WT 1.07 | [3] 1 | [4] 1.02

C[C@]12CC[C@H]3[C@@H](CCC4=CC(=O)CC[C@@]43C)[C@@H]1CC[C@@H]2C(=O)CO [Deoxycorticosterone]
inactive: [1] 1 | Shigella flexneri 1.03 | Vibrio cholerae 1.03 | [2] 1.03 | P. vulgatus RND KO 1.07 | P. vulgatus WT 1.07 | [3] 1 | [4] 0.933

CCC1=C(C)CN(C(=O)NCCc2ccc(S(=O)(=O)NC(=O)N[C@H]3CC[C@H](C)CC3)cc2)C1=O [Glimepiride]
inactive: [1] 1.02 | Shigella flexneri 1.01 | Vibrio cholerae 1.02 | [2] 1.01 | P. vulgatus RND KO 1.03 | P. vulgatus WT 1.01 | [3] 1.03 | [4] 0.993

CN(C)CCn1nnnc1SCC1=C(C(=O)O)N2C(=O)[C@@H](NC(=O)Cc3csc(N)n3)[C@H]2SC1 [Cefotiam hydrochloride]
active: [1] 0.0032 | Shigella flexneri 0.0159 | Vibrio cholerae 0.0593 | [2] 0.03 | P. vulgatus RND KO 0.0136 | P. vulgatus WT 0.00849 | [3] 0.00304 | [4] 0.00289

O=C(O)c1ccccc1Nc1cccc(C(F)(F)F)c1 [Flufenamic acid]
inactive: [1] 0.992 | Shigella flexneri 0.963 | Vibrio cholerae 0.906 | [2] 0.981 | P. vulgatus RND KO 0.833 | P. vulgatus WT 0.849 | [3] 1.01 | [4] 0.968

CCOC1O[C@H]([C@@H](COCc2ccccc2)OCc2ccccc2)[C@H](OCc2ccccc2)[C@H]1O (stereo partly drawn) [Tribenoside]
inactive: [1] 1 | Shigella flexneri 1.01 | Vibrio cholerae 1 | [2] 0.988 | P. vulgatus RND KO 0.946 | P. vulgatus WT 0.987 | [3] 1.01 | [4] 0.959

CC(C)(C#N)c1cc(Cn2cncn2)cc(C(C)(C)C#N)c1 [Anastrozole]
inactive: [1] 1.02 | Shigella flexneri 1.07 | Vibrio cholerae 1.04 | [2] 0.696 | P. vulgatus RND KO 1.09 | P. vulgatus WT 1.06 | [3] 0.991 | [4] 0.996

CC(C)NC(=N)NC(=N)Nc1ccc(Cl)cc1 [Proguanil hydrochloride]
inactive: [1] 0.959 | Shigella flexneri 0.962 | Vibrio cholerae 0.985 | [2] 0.992 | P. vulgatus RND KO 1 | P. vulgatus WT 1.01 | [3] 0.988 | [4] 0.984

CCCCOc1cc(C(=O)OCCN(CC)CC)ccc1N [Benoxinate hydrochloride]
inactive: [1] 1 | Shigella flexneri 0.991 | Vibrio cholerae 0.936 | [2] 0.992 | P. vulgatus RND KO 1 | P. vulgatus WT 0.977 | [3] 0.978 | [4] 0.991

CC(=O)O[C@]1(C(C)=O)CC[C@H]2[C@@H]3C=C(Cl)C4=CC(=O)CC[C@]4(C)[C@H]3CC[C@@]21C [Chlormadinone acetate]
inactive: [1] 0.989 | Shigella flexneri 0.993 | Vibrio cholerae 1 | [2] 1 | P. vulgatus RND KO 0.945 | P. vulgatus WT 0.977 | [3] 0.998 | [4] 0.981

CC[C@H](C)C(=O)O[C@H]1C[C@H](O)C=C2C=C[C@H](C)[C@H](CC[C@@H](O)C[C@@H](O)CC(=O)O)[C@H]21 [Pravastatin]
inactive: [1] 1.04 | Shigella flexneri 1.08 | Vibrio cholerae 1.09 | [2] 1.02 | P. vulgatus RND KO 1.05 | P. vulgatus WT 1.06 | [3] 1.02 | [4] 1.01

N=C(N=C(N)N)N1CCOCC1 [Moroxidine hydrochloride]
inactive: [1] 0.999 | Shigella flexneri 1 | Vibrio cholerae 0.991 | [2] 0.965 | P. vulgatus RND KO 1.01 | P. vulgatus WT 1.04 | [3] 1.01 | [4] 0.992

CN[C@H]1CC[C@@H](c2ccc(Cl)c(Cl)c2)c2ccccc21 [Sertraline]
inactive: [1] 0.992 | Shigella flexneri 0.978 | Vibrio cholerae 0.928 | [2] 1.01 | P. vulgatus RND KO 0.998 | P. vulgatus WT 1.02 | [3] 0.999 | [4] 0.945

Nc1nc2c(ncn2COCCO)c(=O)[nH]1 [Acyclovir]
inactive: [1] 1.01 | Shigella flexneri 1.01 | Vibrio cholerae 1.01 | [2] 0.995 | P. vulgatus RND KO 1.05 | P. vulgatus WT 1.02 | [3] 1 | [4] 1

CN(C)CCN(Cc1cccs1)c1ccccn1 [Methapyrilene hydrochloride]
inactive: [1] 0.977 | Shigella flexneri 0.972 | Vibrio cholerae 0.995 | [2] 0.994 | P. vulgatus RND KO 1.01 | P. vulgatus WT 0.995 | [3] 1 | [4] 0.985

CC(=O)Nc1c(I)c(C(=O)N[C@H]2C(O)O[C@H](CO)[C@@H](O)[C@@H]2O)c(I)c(N(C)C(C)=O)c1I (stereo partly drawn) [Metrizamide]
inactive: [1] 1.01 | Shigella flexneri 0.985 | Vibrio cholerae 0.988 | [2] 1.01 | P. vulgatus RND KO 1 | P. vulgatus WT 1.01 | [3] 1.02 | [4] 1.01

C[N+](C)(C)CCCCCC[N+](C)(C)C [Hexamethonium dibromide dihydrate]
inactive: [1] 0.947 | Shigella flexneri 0.996 | Vibrio cholerae 0.971 | [2] 0.966 | P. vulgatus RND KO 0.992 | P. vulgatus WT 1 | [3] 0.99 | [4] 1.02

CN(C(=O)CN(CCO)CC(=O)N(C)C(C)(C)Cc1ccccc1)C(C)(C)Cc1ccccc1 [Oxethazaine]
inactive: [1] 0.974 | Shigella flexneri 1.01 | Vibrio cholerae 0.99 | [2] 0.995 | P. vulgatus RND KO 0.688 | P. vulgatus WT 0.646 | [3] 1.01 | [4] 0.966

CN1CCc2cccc3c2[C@H]1Cc1ccc(O)c(O)c1-3 [R(-) Apomorphine hydrochloride hemihydrate]
inactive: [1] 0.999 | Shigella flexneri 1 | Vibrio cholerae 1.01 | [2] 1.02 | P. vulgatus RND KO 1.02 | P. vulgatus WT 1.05 | [3] 1.01 | [4] 0.983

COC(=O)C1=C(C)NC(C)=C(C(=O)OCCN(C)Cc2ccccc2)C1c1cccc([N+](=O)[O-])c1 (stereo not drawn) [Nicardipine hydrochloride]
inactive: [1] 1 | Shigella flexneri 1.01 | Vibrio cholerae 0.966 | [2] 1 | P. vulgatus RND KO 1.02 | P. vulgatus WT 0.977 | [3] 1.01 | [4] 0.901

c1coc(CNc2ncnc3[nH]cnc23)c1 [Kinetin]
inactive: [1] 1.01 | Shigella flexneri 1.02 | Vibrio cholerae 1.01 | [2] 0.992 | P. vulgatus RND KO 1.01 | P. vulgatus WT 1.05 | [3] 1 | [4] 1.01

NS(=O)(=O)c1cc2c(cc1C(F)(F)F)NC(Cc1ccccc1)NS2(=O)=O (stereo not drawn) [Bendroflumethiazide]
inactive: [1] 1 | Shigella flexneri 1.01 | Vibrio cholerae 0.997 | [2] 1.01 | P. vulgatus RND KO 0.962 | P. vulgatus WT 0.977 | [3] 1.01 | [4] 0.993
